# From PubChem
# BAZ2B inh: qHTS Assay for Inhibitors of BAZ2B | Bromodomain adjacent to zinc finger domain protein 2B (Homo sapiens), Q9UIF8 | AlphaScreen BAZ2B-H3K14Ac peptide displacement | Potency, µM (doses to about 114 µM), for the others: at the highest dose activity change, negative = inhibition, usual class: inhibitors | hit rate 4.4% among 360,000; further: on the % scale 0 is the no-effect control and ±100 the full control effect; nearly all actives have a fitted effect of over 60% in size
#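 AlphaScreen displacement: compounds (up to 110uM) incubated 30 min at room temperature with a preformed 50 nM BAZ2B/50 nM biotinylated H3K14Ac peptide complex in PBS pH 7.4 with Tween-20. Donor and acceptor beads at 10 ug/mL final added, 20 min light-protected before reading.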
# HP1b binding inh: HTS for Inhibitors of HP1-beta Chromodomain Interactions with Methylated Histone Tails; Potency, µM (doses to about 114 µM), without a hit: at the top dose activity change, negative = inhibition, usual class: inhibitors; AlphaScreen HP1-beta / biotin-H3K9me3 peptide binding; hit rate 0.56% among 390,000; further: nearly all actives have a fitted effect of over 70% in size
#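 Compound inhibition of the preformed complex between 50 nM HP1-beta and 50 nM biotinylated H3K9me3 peptide was read by AlphaScreen. Buffer was PBS pH 7.4 with 0.01% Tween-20. Incubations ran 30 min at room temperature, with 10 ug/mL donor/acceptor beads.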
# JMJD2A Tudor: qHTS Assay for Inhibitors of JMJD2A-Tudor Domain; AID 504339, 2011; Potency, µM (highest dose often 114 µM), for the others: top-dose activity change, negative = inhibition, most hits filed as inhibitors; AlphaScreen JMJD2A-Tudor / H3K4me3 peptide binding; hit rate 4.4% among 390,000; Lysine-specific demethylase 4A (Homo sapiens), O75164; further: on the % scale 0 is the no-effect control and ±100 the full control effect; nearly all actives have a fitted effect of over 50% in size
# Sfp inh: qHTS Assay for Inhibitors of Bacillus subtilis Sfp phosphopantetheinyl transferase (PPTase). 4'-phosphopantetheinyl transferase ffp (Bacillus subtilis), Q9F4F7. Biochemical Sfp PPTase activity, qHTS. Potency, µM, for the others: largest response in the series, negative = inhibition, hits mostly inhibitors. hit rate 3.5% among 310,000;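 further: the enzyme is Sfp with the accession as filed and its product quenches rhodamine fluorescence; 0% = enzyme reaction without inhibitor and -100% = no enzyme wells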
#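 Fluorescence-quenching assay with 15 nM Sfp, 5 uM rhodamine-CoA and 12.5 uM BHQ-2-labelled ybbR peptide in pH 7.6 Hepes/MgCl2 buffer. Enzyme was pre-incubated with compound for 15 min at room temperature. Rate was taken from the 30-min fluorescence change (525/598 nm).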
# G9a block: qHTS Assay for Inhibitors of Histone Lysine Methyltransferase G9a. Histone-lysine N-methyltransferase EHMT2 (Homo sapiens), Q96KQ7. G9a H3K9 monomethylation, AlphaScreen, 2 h. Potency, µM (top dose mostly 102 µM), for inactives: at the top dose activity, negative = inhibition, hits mostly inhibitors. hit rate 8.8% among 350,000. AID 504332, 2011; further: on the % scale 0 is the no-effect control and ±100 the full control effect; nearly all actives have a fitted effect of over 75% in size
#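 G9a (20 nM) was preincubated 15 min with compound, then reacted 2 h at room temperature with 500 nM biotin-H3K9 peptide and 20 µM SAM. Monomethyl-H3K9 detected by AlphaScreen using anti-H3K9me1 antibody.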
# L3MBTL1 block: qHTS Assay for the Inhibitors of L3MBTL1. Potency, µM (top dose mostly 57.1 µM), inactives show at the top dose activity, negative = inhibition, actives largely listed as inhibitors. AlphaScreen L3MBTL1–H3K9me1 peptide binding. hit rate 0.66% among 230,000; further: on the % scale 0 is the no-effect control and ±100 the full control effect; nearly all actives have a fitted effect of over 60% in size
#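 AlphaScreen assay: L3MBTL1 (50 nM final) was preincubated 30 min at room temperature with biotinylated H3(1-15)K9me1 peptide (75 nM final), then 30 min with library compounds; streptavidin donor and nickel chelate acceptor beads (10 ug/mL final) added, 30 min dark.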
# The depositor's hits bear a star; ? = inconclusive; / = not tested or not shown; ! = a repeat was not active; [ ] = another dose, or the depositor's remark. Hits are enriched below; roughly 12% of the tested compounds scored in any of these assays. The call rests on the fitted dose curve; in most records, active means well fitted curve in the direction sought with a large enough effect; inconclusive means small, poorly fitted or top-dose-only effect, or another doubt; inactive means no such curve, though single readings can be large; an effect the other way counts as inactive or inconclusive. Potency means the concentration at half of the fitted maximal effect.
SMILES,BAZ2B inh,HP1b binding inh,JMJD2A Tudor,Sfp inh,G9a block,L3MBTL1 block
Cc1cccc(-c2nc3c4ccccc4nc(N4CCN(c5ccccc5F)CC4)n3n2)c1,2.0%,43.9%,-6.5%,/,?,/
Cc1c(C(=O)OCC(=O)NCCN2C(=O)CSC2=O)cccc1[N+](=O)[O-],-1.9%,0.9%,-18.6%,/,45.9%[12.7 µM],-2.7%
O=C(NCCCN1CCCC1)c1ccc(Cn2c(=S)[nH]c3ccc(Br)cc3c2=O)cc1,-26.2%,/,/,-8.7%,22.4µM*,-26.5%
c1ccc(-c2ccc3c(c2)c2c4n3CCN=C4CCC2)cc1,?,-22.7%,56.2µM*,?,20µM*,-6.6%
O=C(NCc1cccs1)c1cccnc1SCCS(=O)(=O)c1ccc(C(F)(F)F)cn1,2.3%,40.5%,-15.5%,-1.8%,15.8µM*,7.0%
Nc1c(C(=O)NCCN2CCOCC2)c2nc3ccccc3nc2n1CCc1ccccc1,4.8%,108.8%,13.4%,-14.6%,29.8%,35.7%
Cc1cccc(OCCCOc2cccc3cccnc23)c1C,?,86.7%,36.8%,79.4µM*,82.6%,4.3%
O=c1[nH]nc(CNc2ccc(C(F)(F)F)cc2)c2ccccc12,-2.5%,30.1%,-10.0%,2.8%,10.7%,-6.6%
CN1CCN(S(=O)(=O)c2ccc(Nc3ccc(F)cc3)c([N+](=O)[O-])c2)CC1,?,-26.3%,?,/,56.2µM*,-3.1%
Cc1c(CN(C)C)c2c(n1C)C(=O)c1ccc(Br)cc1-2,?,-4.0%,?,11.1%,?,-12.6%
CCCN(C(=O)c1cc(CC)c(C)s1)c1c(N)n(Cc2ccccc2)c(=O)[nH]c1=O,2.3%,-2.9%,-11.7%,/,7.4%[0.501 µM],-9.9%
C/C(CC(=O)NCc1ccccc1)=N\NC(=O)c1cnccn1,11.8%,22.0%,?,?,39.8µM*,1.4%
C=CCn1c(-c2ccoc2C)n[nH]c1=S,?,12.2%,-1.3%,3.9%,?,/
N#CC1c2ccccc2C=CN1C(=O)c1ccccc1 (stereo not drawn),25.5%,13.7%,-18.7%,12.9%,2.9%,-3.4%
CCOCCCNC(=O)c1c(NC(=O)c2cc(=O)c3ccccc3o2)sc2c1CCC2,-11.5%,20.7%,-15.6%,/,-2.0%[59 µM],/
O=C(CNc1ccc2ccccc2c1)N/N=C/c1ccncc1,-19.8%,14.7%,-17.4%,-21.0%,1.41µM*,/
COC(=O)N1C(C2CC2)=Cc2ccccc2C1CC(C)=O (stereo not drawn),/,/,/,-1.2%,/,/
O=[N+]([O-])c1cc(-n2cccc2)ccc1N1CCOCC1,35.5µM*,70.8µM*,50.1µM*,4.1%,?,-24.4%
CC(C)(C)C(=O)NC(=S)Nc1cccc(C(=O)O)c1,-7.0%,38.7%,-11.7%,?,0.0%[0.501 µM],-3.3%
COc1ccccc1/C=C/CN1CCCCC1,79.4µM*,?,1.41µM*,4.3%,28.2µM*,-12.5%
CN=c1scc(C)n1/N=C/c1ccc2c(c1)OCO2,39.8µM*,-37.4%,?,-4.7%,?,/
CN(C)c1ccc(CNc2ncnc3sccc23)cc1,-36.3%,2.8%,-35.3%,-6.3%,12.6µM*,/
OCc1cc(C(O)CNCCCCCCOCCCCc2ccccc2)ccc1O (stereo not drawn),-1.6%,8.4%,-24.5%,56.2µM*!,35.5µM*!,3.8%
COc1ccc(CCNC(=O)Cn2c(=O)n(Cc3ccco3)c(=O)c3ccc(Cl)cc32)cc1OC,-11.6%,57.6%,-11.6%[11.4 µM],?,?,/
O=c1c2cc(NC(=S)N3CCC(N4CCCCC4)CC3)ccc2nc2n1CCCCC2,3.8%,16.3%,-8.0%,79.4µM*,-0.1%,-13.9%
Nc1nc(NC(=O)c2ccc(Cl)cc2)nn1-c1ccccc1,?,25.6%,-18.3%,1.7%,0.4%[59 µM],-5.0%
N#Cc1c(/N=C/C=C/c2ccccc2)sc2c1CCCC2,22.4µM*,17.8µM*,44.7µM*,25.1µM*,?,-10.1%
